Compounds without any hit were thinned out: in the full panel of roughly 83,000, 20% have a hit.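 Single-concentration screen, 48 h exposure, 96-well plates. Endpoint: percent growth. Below 10 = active.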 The source made the active and inactive calls.
Test system: SF-268 CNS
Test: NCI-60 one-dose screen, 48 h (100 = growth as untreated, 0 = no growth, -100 = all killed)
Conditions: 10 µM unless noted

Question: Which growth does the source give for `CCn1cc(-c2cc(-c3ccc(Cl)cc3)nc(N)n2)c(-c2ccc(Br)cc2)n1` here?
Answer: The growth was 94.8% (inactive).

Question: `CCOC(CNC(=O)c1cccc([N+](=O)[O-])c1)OCC` was tested. Which growth did it give?
Answer: The growth was 93.6% (inactive).

Question: For `Cc1cccc([N+](=O)[O-])c1I`, which growth is on record?
Answer: Its growth is 105% (inactive).

Question: With `CCOc1cc(NC(=O)c2ccccc2)c(OCC)cc1N` as the molecule, how does the growth read?
Answer: Its growth is 106% (inactive).

Question: `CN(C)CCOc1ccc(/C(=C(/CCCl)c2ccccc2)c2ccccc2)cc1` was tested. Which growth did it give?
Answer: Its growth is 33% (inactive).

Question: How did the growth turn out when `Nc1nc(N)c2c(n1)NC(c1ccc(F)cc1)C1CCc3ccccc3C1=N2` (configuration not stated) was run?
Answer: The growth was 76.1% (inactive).

Question: How did the growth turn out when `CNC(=O)c1cc(Oc2ccc3nc(NC(=O)c4ccc5ncccc5c4)sc3c2)ccn1` was run?
Answer: The growth was 97.4% (inactive).

Question: `CC1(C)CC[C@]23CC[C@]4(C)[C@H](CC[C@@H]5[C@@]6(C)C/C(=C/c7ccncc7)C(=O)C(C)(C)[C@@H]6CC[C@]54C)[C@H]2[C@H]1OC3=O` was tested. Which growth did it give?
Answer: Its growth is 42.7% [100 µM] (inactive).

Question: Which growth does the source give for `CC1=CC[C@@H]2C(C)(C)C(=O)CC[C@@]2(C)[C@@H]1COc1ccc2ccc(=O)oc2c1` here?
Answer: The growth was 86.4% (inactive).

Question: Which growth does the source give for `COc1ccc(/C=C/C=C\C(=O)c2ccc(-n3ccnc3)cc2)cc1` here?
Answer: Its growth is 96.2% (inactive).

Question: For `CCc1cccc(Cl)c1`, which growth is on record?
Answer: Its growth is 106% (inactive).

Question: With `Cc1ccc(S(=O)(=O)n2cc(C(=O)C(=O)N3CCCCC3)c3ccccc32)cc1` as the molecule, how does the growth read?
Answer: Its growth is 78% (inactive).

Question: How did the growth turn out when `Cn1cc(-c2noc(-c3cn(C)c4ncc(F)cc34)n2)c2cc(Cl)ccc21` was run?
Answer: Its growth is 69.2% (inactive).

Question: How did the growth turn out when `O=C(Nc1cccc2ccccc12)c1cc2ccccc2cc1O` was run?
Answer: Its growth is 23.8% (inactive).

Question: `C#C[C@]1(O)CC[C@H]2[C@@H]3CC=C4c5nc(Nc6ncccn6)sc5CC[C@]4(C)[C@H]3CC[C@@]21C` was tested. Which growth did it give?
Answer: The growth was 29.5% (inactive).

Question: How did the growth turn out when `CC(=O)OC[C@]12CC[C@@H](C(=O)CBr)[C@@H]1[C@H]1CC[C@@H]3[C@@]4(C)CCCNC(C)(C)[C@@H]4CC[C@@]3(C)[C@]1(C)CC2` was run?
Answer: The growth was -65.5% [100 µM] (active).

Question: `O=S(=O)(c1ccc(N/N=C\c2ccccc2Cl)cc1)c1ccc(N/N=C/c2ccccc2Cl)cc1` was tested. Which growth did it give?
Answer: Its growth is 67.8% (inactive).

Question: With `Nc1nc(Cl)c2ncn(Cc3cc4c(cc3I)OCO4)c2n1` as the molecule, how does the growth read?
Answer: The growth was 62.1% (inactive).

Question: `Cc1ccc2c(c1)/C(=N\N=C/c1cn(C(C)C)c3ccccc13)C(=O)N2` was tested. Which growth did it give?
Answer: Its growth is 66.4% (inactive).

Question: Which growth does the source give for `O=C1CC(c2ccccc2)Cc2nc3ccc(Cl)cc3cc21` (configuration not stated) here?
Answer: Its growth is 45.2% (inactive).

Question: `C=C(C)[C@@H]1CC[C@]2(C(N)=O)CC[C@]3(C)[C@H](CC[C@@H]4[C@@]5(C)CC[C@H](O)C(C)(C)[C@@H]5CC[C@]43C)[C@@H]12` was tested. Which growth did it give?
Answer: Its growth is 4.41% [100 µM] (active).

Question: For `COc1ccc(-c2cc(-c3ccc(Cl)cc3)nc(SCCCCCCC(=O)NO)n2)cc1`, which growth is on record?
Answer: The growth was 31.7% (inactive).

Question: `Cc1cc[n+](CCCCCCCCCC[n+]2ccc(C)cc2)cc1` was tested. Which growth did it give?
Answer: Its growth is 93.4% (inactive).

Question: `CCCSc1nc(N)nc2nc[nH]c12` was tested. Which growth did it give?
Answer: Its growth is 108% (inactive).

Test system: SF-295 CNS
Test: as above
Conditions: 10 µM unless noted

Question: `O=C(CSc1nc2ccc([N+](=O)[O-])cc2[nH]1)Nc1ccc(F)c(Cl)c1` was tested. Which growth did it give?
Answer: The growth was 18.1% (inactive).

Question: For `Cc1cc(C)c(O)c(CNCCCCCCNCc2cc(C)cc(C)c2O)c1`, which growth is on record?
Answer: The growth was -83.6% (active).

Question: `CS(=O)(=O)c1cccnn1` was tested. Which growth did it give?
Answer: Its growth is 112% (inactive).

Question: For `Cc1ccc(S(=O)(=O)Nc2ccccc2)cc1N`, which growth is on record?
Answer: The growth was 119% (inactive).

Question: `Nc1cc(C(=O)O)[nH]c(=S)n1` was tested. Which growth did it give?
Answer: The growth was 101% (inactive).

Question: With `COc1ccc(-c2nc3ccccn3c2/C=C/C(=O)c2cc(OC)c(OC)c(OC)c2)cc1OC` as the molecule, how does the growth read?
Answer: Its growth is 4.4% (active).

Question: Which growth does the source give for `O=C(Nc1cccc2cccnc12)c1cc(C(=O)c2ccc(Cl)cc2)n2ccc(-c3ccncc3)cc12` here?
Answer: Its growth is 98.9% (inactive).

Question: Which growth does the source give for `Cc1cccc(C[C@H](NC(=O)Nc2ccc(C)cc2F)C(=O)N[C@@H]2C(=O)N3C[C@H](O)C[C@H]3C(=O)N3CCN(C)C[C@H]3C(=O)N[C@@H](C)C(=O)N3C[C@H](C)C[C@H]3C(=O)O[C@H]2C)c1` here?
Answer: The growth was 45% (inactive).

Question: How did the growth turn out when `O=C1COCCN1c1ccc(NCc2cn(Cc3cccc4ccccc34)c3ccccc23)cc1` was run?
Answer: The growth was 89.6% (inactive).

Question: How did the growth turn out when `COc1ncnc2c(-c3ccccc3)cn(COCc3ccccc3)c12` was run?
Answer: The growth was 52.6% (inactive).

Question: Which growth does the source give for `O=C1CN(Cc2ccc(C(=O)NO)cc2)C(=O)[C@@H](Cc2ccccc2)N1` here?
Answer: The growth was 99.3% (inactive).

Question: With `CC(C)C1=NOC(=O)C1=Cc1cn(-c2ccco2)nc1-c1ccccc1` as the molecule, how does the growth read?
Answer: The growth was 99.2% (inactive).

Question: For `c1ccc(-c2nnc(-c3c[nH]c4ncccc34)s2)cc1`, which growth is on record?
Answer: The growth was 96.8% (inactive).

Question: With `COCCCNc1nc(NC(=O)c2cc(Br)cc(C(F)(F)F)c2)cc(-c2cccnc2)n1` as the molecule, how does the growth read?
Answer: Its growth is 89.2% (inactive).

Question: With `CCn1cc(-c2cc(-c3ccc(Cl)cc3)nc(N)n2)c(-c2ccc(Br)cc2)n1` as the molecule, how does the growth read?
Answer: Its growth is 84.3% (inactive).

Question: How did the growth turn out when `CCOC(CNC(=O)c1cccc([N+](=O)[O-])c1)OCC` was run?
Answer: Its growth is 91.2% (inactive).

Question: Which growth does the source give for `Cc1cccc([N+](=O)[O-])c1I` here?
Answer: Its growth is 101% (inactive).

Question: With `CCOc1cc(NC(=O)c2ccccc2)c(OCC)cc1N` as the molecule, how does the growth read?
Answer: The growth was 121% (inactive).

Question: For `CN(C)CCOc1ccc(/C(=C(/CCCl)c2ccccc2)c2ccccc2)cc1`, which growth is on record?
Answer: Its growth is 4.51% (active).

Question: `Nc1nc(N)c2c(n1)NC(c1ccc(F)cc1)C1CCc3ccccc3C1=N2` (configuration not stated) was tested. Which growth did it give?
Answer: Its growth is 34.2% (inactive).

Question: `CNC(=O)c1cc(Oc2ccc3nc(NC(=O)c4ccc5ncccc5c4)sc3c2)ccn1` was tested. Which growth did it give?
Answer: Its growth is 86.9% (inactive).

Question: How did the growth turn out when `CC1(C)CC[C@]23CC[C@]4(C)[C@H](CC[C@@H]5[C@@]6(C)C/C(=C/c7ccncc7)C(=O)C(C)(C)[C@@H]6CC[C@]54C)[C@H]2[C@H]1OC3=O` was run?
Answer: The growth was 25.1% [100 µM] (inactive).

Question: How did the growth turn out when `CC1=CC[C@@H]2C(C)(C)C(=O)CC[C@@]2(C)[C@@H]1COc1ccc2ccc(=O)oc2c1` was run?
Answer: The growth was 69% (inactive).

Question: With `COc1ccc(/C=C/C=C\C(=O)c2ccc(-n3ccnc3)cc2)cc1` as the molecule, how does the growth read?
Answer: Its growth is 99.7% (inactive).

Question: `CCc1cccc(Cl)c1` was tested. Which growth did it give?
Answer: The growth was 110% (inactive).

Question: `Cc1ccc(S(=O)(=O)n2cc(C(=O)C(=O)N3CCCCC3)c3ccccc32)cc1` was tested. Which growth did it give?
Answer: The growth was 60.4% (inactive).

Question: `Cn1cc(-c2noc(-c3cn(C)c4ncc(F)cc34)n2)c2cc(Cl)ccc21` was tested. Which growth did it give?
Answer: Its growth is 41.6% (inactive).

Question: How did the growth turn out when `O=C(Nc1cccc2ccccc12)c1cc2ccccc2cc1O` was run?
Answer: The growth was 6.2% (active).

Question: `C#C[C@]1(O)CC[C@H]2[C@@H]3CC=C4c5nc(Nc6ncccn6)sc5CC[C@]4(C)[C@H]3CC[C@@]21C` was tested. Which growth did it give?
Answer: The growth was -66.2% (active).

Question: For `CC(=O)OC[C@]12CC[C@@H](C(=O)CBr)[C@@H]1[C@H]1CC[C@@H]3[C@@]4(C)CCCNC(C)(C)[C@@H]4CC[C@@]3(C)[C@]1(C)CC2`, which growth is on record?
Answer: Its growth is -85.4% [100 µM] (active).

Question: How did the growth turn out when `O=S(=O)(c1ccc(N/N=C\c2ccccc2Cl)cc1)c1ccc(N/N=C/c2ccccc2Cl)cc1` was run?
Answer: Its growth is 89.6% (inactive).

Question: `Nc1nc(Cl)c2ncn(Cc3cc4c(cc3I)OCO4)c2n1` was tested. Which growth did it give?
Answer: Its growth is 42.5% (inactive).

Question: How did the growth turn out when `Cc1ccc2c(c1)/C(=N\N=C/c1cn(C(C)C)c3ccccc13)C(=O)N2` was run?
Answer: The growth was 68.2% (inactive).

Question: With `O=C1CC(c2ccccc2)Cc2nc3ccc(Cl)cc3cc21` (configuration not stated) as the molecule, how does the growth read?
Answer: The growth was -3.44% (active).

Question: How did the growth turn out when `C=C(C)[C@@H]1CC[C@]2(C(N)=O)CC[C@]3(C)[C@H](CC[C@@H]4[C@@]5(C)CC[C@H](O)C(C)(C)[C@@H]5CC[C@]43C)[C@@H]12` was run?
Answer: The growth was -57.7% [100 µM] (active).

Question: `COc1ccc(-c2cc(-c3ccc(Cl)cc3)nc(SCCCCCCC(=O)NO)n2)cc1` was tested. Which growth did it give?
Answer: Its growth is 36.3% (inactive).

Question: For `Cc1cc[n+](CCCCCCCCCC[n+]2ccc(C)cc2)cc1`, which growth is on record?
Answer: Its growth is 73.1% (inactive).

Question: Which growth does the source give for `CCCSc1nc(N)nc2nc[nH]c12` here?
Answer: The growth was 120% (inactive).

— PubChem BioAssay (NCI)
